Screening results: PubChem, National Center for Advancing Translational Sciences (NCATS)
FUS yeast rescue – FUS proteinopathy suppression in yeast. S. cerevisiae FUS-expressing, growth rescue, OD600, 24 h. 390,000 tested, 0.24% active. Potency, µM (highest dose often 76.6 µM), hits mostly activators;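 note: plate controls were DMSO vehicle for no effect and reference control for full effect; nearly all actives have a fitted effect of over 55% in size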
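Cultures pregrown in 2.5% raffinose medium are shifted to minimal medium containing 2% galactose to express toxic FUS. Compounds are tested at several concentrations. After 24hr at 30C, growth is quantified at 600 nm absorbance.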
Abeta yeast res – A-beta toxicity reversal in yeast. yeast expressing A-beta42, growth rescue, OD600, 48 h; response scale: 0% DMSO, 100% iron-clioquinol control. Potency, µM (doses to about 46.1 µM), hits mostly activators. 410,000 tested, 0.063% active. AID 1347071; note: nearly all actives have a fitted effect of over 55% in size
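Yeast growth medium received pinned compounds, then yeast cells expressing toxic A-beta were added; plates incubated at 30 C for 48 hr. Growth read as absorbance at 600 nm, normalized to DMSO and equimolar FeCl3 plus clioquinol controls.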
TDP43 rescue – inhibitors of TDP-43 toxicity in yeast. 410,000 tested, 1.8% active. AID 652104. Potency, µM (doses to about 46.1 µM), inactives show at the top dose growth rescue (activation), hits mostly activators. TDP-43 expressing yeast growth rescue, BacTiter-Glo, 24 h; note: % of control where 0% means no effect; nearly all actives have a fitted effect of over 50% in size
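In this qHTS, compounds that restore growth of yeast expressing TDP-43 appear as activators. Cells (OD600=0.02, galactose medium, raffinose-pregrown) are incubated with compound 24 hr at 30 deg C and growth is quantified by BacTiter-Glo.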
aSyn yeast inh – alpha-synuclein toxicity inhibition in yeast; Potency, µM (top dose mostly 46.1 µM), without a hit: at the top dose growth rescue (activation), hits mostly activators; Yeast expressing alpha-synuclein, growth rescue, BacTiter-Glo, 24 h; 370,000 tested, 0.14% active; note: % of control where 0% means no effect; nearly all actives have a fitted effect of over 65% in size
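Screening used galactose-induced yeast with toxic alpha-synuclein levels, exposed to compound for 24 hr at 30 deg C. Cell growth, read with BacTiter-Glo luminescence, gave the measured signal.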
Numbers without * were called inactive; i = inactive; u = inconclusive; x = not tested or not shown; [ ] = dose if it differs, or a comment. Rows were chosen to be rich in hits. Some 2.1% of all compounds tested hit in one or more screens of this group. Calls come from the whole dose curve; as a rule, active = well fitted curve in the direction sought with a large enough effect; inconclusive = small, poorly fitted or top-dose-only effect, or another doubt; inactive = no such curve, though single readings can be large; an effect the other way counts as inactive or inconclusive. Potency is the fitted concentration of half-maximal effect.

SMILES	FUS yeast rescue	Abeta yeast res	TDP43 rescue	aSyn yeast inh
Cc1c(C(=O)N2CCN(Cc3nccn3C)CC2)oc2c(F)cccc12	i	i	u	1%
COCCNC(=O)/C(C#N)=C/c1ccccc1Br	i	i	22µM*	-3%
COc1ccc2c(Sc3ccc(C)cc3)c(C(=O)NC(C)C)[nH]c2c1	i	i	9%	x
CCC(=O)c1cc2c(cc1NC(=O)c1ccccc1F)OCCO2	i	i	10%	0%
COc1ccccc1C(C[N+](=O)[O-])c1c[nH]c2ccccc12 (stereo unspecified)	i	i	20µM*	u
COc1ccc(-c2csc(N3CCN(C(=O)c4ccccc4)CC3)n2)cc1	i	i	u	3%
CC1CCN(c2nc3ccc(C(=O)NCc4ccc(Cl)cc4)cc3s2)CC1	i	i	13%	x
CCOC(=O)c1cccc(N2C(=O)c3ccccc3S2(=O)=O)c1	i	i	11µM*	x
c1ccc(CSC2=NNC(c3ccccn3)S2)cc1 (stereo unspecified)	i	i	-4%	5.6µM*
Cc1ccc(S(=O)(=O)NCC(=O)NCC2COc3ccccc3O2)cc1C (stereo unspecified)	i	i	5%	-4%
CC(CCl)n1c(=O)c2ccccc2n1C(=O)c1ccccc1 (stereo unspecified)	i	i	11µM*	-11%
CC(C)c1ccc2oc(-c3cc(N)ccc3O)nc2c1	i	i	20µM*	-11%
O=C(CSc1n[nH]c(-c2ccccc2)n1)N1CCCC1	i	i	-2%	0%
CC(C)C(=O)Nc1nc(-c2ccccc2)ns1	i	u	13µM*	-15%
COc1ccccc1NC(=S)N1CCN(c2cccc(C)c2C)CC1	i	u	18µM*	0%
CCOC(=O)c1c(NC(=O)c2cc3nc(-c4ccccc4)cc(C(F)(F)F)n3n2)sc2c1CCC(C)C2 (stereo unspecified)	i	i	11%	x
Cc1c(C(=O)NCc2cccc([N+](=O)[O-])c2)sc(=O)n1Cc1cccc(F)c1	i	i	18µM*	6%
CC(C)(C)Cc1c(-c2ccc(Cl)cc2)nc2ccc(Br)cn12	i	i	35µM*	0%
COc1ccc(-c2nc3scc(CCNS(=O)(=O)c4ccccc4F)n3n2)cc1	i	i	22µM*	x
CCN1C[C@@H]2[C@@H]3C(=O)N(Cc4ccccc4)C(=O)[C@@H]3[C@](Cc3ccccc3)(C1=O)N2C(=O)c1ccc(Cl)c(Cl)c1	i	i	5%	2%
Cc1c(C(=O)N2CCN(CC(=O)Nc3ccccc3Cl)CC2)oc2ccc(Br)cc12	i	i	13µM*	-6%
CC1=CC(=C(C#N)c2nc3ccccc3s2)C=C(C)N1Cc1ccco1	i	i	-14%	-1%
C=CCC[C@@H](Cc1ccc(F)cc1)C(=O)OC[C@@H](NC(=O)[C@@H](CC=C)CC(=O)N[C@@H](CO)Cc1ccccc1)C(C)(C)C	i	i	23%	-2%
COc1ccc2nc(-c3ccccc3)cc(C(=O)OCC(=O)N3CC(C)OC(C)C3)c2c1 (stereo unspecified)	u	i	22µM*	3%
Cn1c(-c2c(N)n(CCc3ccccc3)c3nc4ccccc4nc23)nc2ccccc21	u	i	7%	-17%
SMILES	FUS yeast rescue	Abeta yeast res	TDP43 rescue	aSyn yeast inh
O=C(Nc1ccc(F)c(Cl)c1)c1cc(C2CCCN(C(=O)CCc3ccccc3)C2)on1 (stereo unspecified)	i	i	28µM*	1%
COc1ccccc1N1CCN(C(=O)C2CCCN(c3ncnc4c3nc3n4CCCCC3)C2)CC1 (stereo unspecified)	i	i	23%	-1%
COc1ccc(CN2CSC(=S)N(Cc3ccccc3)C2)cc1	i	x	u	-26%
CCOC(=O)Nc1ccc(Oc2ccccc2)cc1	i	i	11µM*	-1%
CCOC(=O)c1c(-c2cccc([N+](=O)[O-])c2)csc1N	u	i	18µM*	3%
CC1(C)N=C(SCC(=O)Nc2ccc(Cl)cc2)C(c2ccc(Cl)cc2)=N1	i	i	35µM*	-10%
CC(C)C(=O)Nc1ncc(Cc2cccc(Cl)c2)s1	i	u	18µM*	1%
C/C(=N\NC(=S)NCc1ccccc1)c1ccc2c(c1)OCCO2	i	i	13µM*	-2%
CC1Cc2ccccc2N1C(=O)CN1CCc2ccccc2C1 (stereo unspecified)	i	i	-26%	-6%
CCCNC(=O)c1ccc(COc2cccc3ccccc23)o1	i	i	18µM*	-8%
NC(=S)NN=C1CCCCCCCCCC1	x	i	14µM*	14%
COc1ccccc1C1CC(c2c(-c3ccccc3)c3cc(Cl)ccc3[nH]c2=O)=NN1S(C)(=O)=O (stereo unspecified)	u	i	-2%	-1%
S=C(Nc1ccc(Cl)c(Cl)c1)NC1CCCCC1	i	i	-2%	-16%
CCN1C(C(=O)c2ccccc2)=C(OC(=O)C(C)C)c2ccccc2S1(=O)=O	i	i	18µM*	x
COc1ccc(O)c(/C=N/Nc2nc(Nc3ccccc3)nc(-n3nc(C)cc3C)n2)c1	i	u	22µM*	8%
CC(=O)c1ccc(C(=O)Nc2nnc(-c3ccc(Cl)cc3)o2)cc1	i	6.3µM*	10µM*	3.2µM*
CSc1nc(C)cc(C)c1S(=O)(=O)c1ccccc1C	i	u	11µM*	0%
CN(C)c1ccc(/C=N/N=C2/NC(=O)/C(=C/c3ccc([N+](=O)[O-])cc3)S2)cc1	i	i	1%	16%
O=[N+]([O-])c1nn(-c2ccc3c(c2)OCCO3)n(O)c1=NC1CCCCCC1	i	i	16µM*	3%
O=C(N/N=C/C1C(c2ccccc2)C1(Cl)Cl)c1cccc(Cl)c1 (stereo unspecified)	5.6µM*	i	-15%	17%
COc1ccc(-c2nc(C(=O)Nc3ccc(C(C)=O)cc3)nn2-c2cccc(Cl)c2)cc1	u	i	u	x
CN(C(=O)c1ccc(COc2ccccc2Cl)o1)c1ccccc1	i	i	10µM*	-1%
Cc1ccc(-c2ccc(CCC(=O)O)n2CC2CCCO2)cc1 (stereo unspecified)	i	i	-17%	4%
COc1ccc(CC(=O)Nc2cc(=O)n(C)c(=O)n2C)cc1OC	i	i	-10%	4%
COc1ccc2c(c1)c1nnc(SCC(=O)Nc3ccccc3F)nc1n2C	i	i	7%	-2%
SMILES	FUS yeast rescue	Abeta yeast res	TDP43 rescue	aSyn yeast inh
COc1ccc(/C=C2/C(=O)OCc3cc(OC)c(OC)cc32)cc1	i	i	20µM*	4%
CCOC(=O)c1ccccc1Nc1nc2ccc(C)cc2n2nnnc12	i	i	21%	x
C=CCc1cccc(CNc2ccc(Br)cc2)c1O	i	i	22µM*	17%
Cc1cc(NCc2ccccn2)n2ncc(-c3ccc(Cl)cc3)c2n1	i	i	13%[1.82 µM]	5%
CC1(C)Oc2ccc(NC(=O)C3COc4ccccc4O3)cc2O1 (stereo unspecified)	i	i	10µM*	-28%
Cc1cccc(C(=O)N2CCN=C2SCc2ccc([N+](=O)[O-])cc2)c1	i	i	10µM*	4%
CCCCOc1ccc(C2C(=O)N(C3CCCCC3)CC(=O)N2CC2CCCO2)cc1 (stereo unspecified)	8.9µM*	i	2%	6%
